Source: PubChem
PINK1 modulator: A Quantitative High throughput Screen to Identify Chemical Modulators of PINK1 Expression | hit rate 0.2% among 410,000 | Potency, µM (titrated, usually from 76.6 µM), for the others: at the top dose activation (PINK1 increase), actives largely listed as activators | AID 624263, 2012 | PINK1 immunofluorescence, high-content cytometry, 24 h; active means well fitted activation curve with a large enough effect; inconclusive means small, poorly fitted or top-dose-only effect; cell line not stated here; further: potency means the concentration at half of the fitted maximal effect; % of control where 0% means no effect; nearly all actives have a fitted effect of over 65% in size
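Cells are seeded, rested 12 hours, then given compound at five concentrations or DMSO for 24 hours. After fixation, blocking and antibody staining, PINK1 amount and mitochondrial localization are scored; CCCP serves as control.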
Mm-Cpn inhibitor: Inhibitors of TCP-1 ring complex (TRiC) of Methanococcus maripaludis (MmCpn): qHTS; hit rate 0.031% among 330,000; Chaperonin Mm-Cpn (Methanococcus maripaludis); purified Mm-Cpn ATPase, ADP Transcreener TR-FRET; AID 504842, 2011; Potency, µM (series often up to 76.9 µM), for the others: at the top dose activity, negative = inhibition, usual class: inhibitors; further: potency means the concentration at half of the fitted maximal effect; on the % scale 0 is the no-effect control and ±100 the full control effect; nearly all actives have a fitted effect of over 80% in size
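Purified archaeal Mm-CPN (25nM final) preincubated 10 min at 37degC with compound, then 10uM ATP for 30 min at 37degC; ADP measured by HTRF Transcreener TR-FRET; buffer 30 mM TRIS pH 7.4, 100mM KCl, 5mM MgCl2, 1mM DTT.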
S-ASM inh: Inhibitors of Secretory Acid Sphingomyelinase (S-ASM): qHTS; Sphingomyelin phosphodiesterase (Homo sapiens), P17405; placental ASM, HMU-PC fluorogenic substrate, 60 min; Potency, µM (series often up to 57.5 µM), for the others: top-dose activity change, negative = inhibition, most hits filed as inhibitors; hit rate 0.006% among 340,000; further: potency means the concentration at half of the fitted maximal effect
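Steps: dispense placental human ASM, pin compound, wait 10 min at room temperature, add HMU-PC0 substrate at 9 uM final, incubate 60 min at 37 °C, add stop solution raising pH to 10, read fluorescence.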
CCT modulator: High-Throughput Screening for Modulators of Cytosolic Chaperonin Activity. purified chaperonin ATPase assay, HTRF ADP detection, 30 min. activity change, % (concentration not given with the values), hits read low. hit rate 0.3% among 360,000; in the data active means activity change below about -30%; further: on the % scale 0 is the no-effect control and ±100 the full control effect
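ATPase activity: ADP formed was measured by HTRF Transcreener (665/615 nm ratio) after 30 min at 37 deg C with 10 uM ATP. Compounds screened at one 76 uM concentration against 40 or 20 nM TRiC in Tris pH 7.4/KCl/MgCl2/DTT buffer.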
p53 reactivator: qHTS assay for re-activators of p53 using a Luc reporter; hit rate 0.063% among 320,000; H1299 p53-A138V BP100-luciferase reporter, luminescence, 24 h; Potency, µM (top dose mostly 92.2 µM), for the others: at the highest dose activity change, positive = activation, most hits filed as activators; further: potency means the concentration at half of the fitted maximal effect; % of control where 0% means no effect; nearly all actives have a fitted effect of over 45% in size
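H1299 (p53-null), stable ts p53-A138V + BP100-Luc; 1000 cells/well, Opti-MEM/10% FBS; cpd 4 pt, 1:5; 24 h, 37 deg C, 5% CO2; detection reagent 10 min RT; luminescence.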
ALOX12 inh: Primary qHTS assay for inhibitors of human arachidonate 12S-lipoxygenase (ALOX12): Round 2 | purified 12hLO, xylenol orange hydroperoxide absorbance | hit rate 1.1% among 580,000 | Potency, µM (highest dose often 108 µM), for inactives: top-dose activity change, negative = inhibition, usual class: inhibitors | Polyunsaturated fatty acid lipoxygenase ALOX12 (Homo sapiens), P18054; further: potency means the concentration at half of the fitted maximal effect; on the % scale 0 is the no-effect control and ±100 the full control effect
Target sequence (P18054 whole entry, looked up): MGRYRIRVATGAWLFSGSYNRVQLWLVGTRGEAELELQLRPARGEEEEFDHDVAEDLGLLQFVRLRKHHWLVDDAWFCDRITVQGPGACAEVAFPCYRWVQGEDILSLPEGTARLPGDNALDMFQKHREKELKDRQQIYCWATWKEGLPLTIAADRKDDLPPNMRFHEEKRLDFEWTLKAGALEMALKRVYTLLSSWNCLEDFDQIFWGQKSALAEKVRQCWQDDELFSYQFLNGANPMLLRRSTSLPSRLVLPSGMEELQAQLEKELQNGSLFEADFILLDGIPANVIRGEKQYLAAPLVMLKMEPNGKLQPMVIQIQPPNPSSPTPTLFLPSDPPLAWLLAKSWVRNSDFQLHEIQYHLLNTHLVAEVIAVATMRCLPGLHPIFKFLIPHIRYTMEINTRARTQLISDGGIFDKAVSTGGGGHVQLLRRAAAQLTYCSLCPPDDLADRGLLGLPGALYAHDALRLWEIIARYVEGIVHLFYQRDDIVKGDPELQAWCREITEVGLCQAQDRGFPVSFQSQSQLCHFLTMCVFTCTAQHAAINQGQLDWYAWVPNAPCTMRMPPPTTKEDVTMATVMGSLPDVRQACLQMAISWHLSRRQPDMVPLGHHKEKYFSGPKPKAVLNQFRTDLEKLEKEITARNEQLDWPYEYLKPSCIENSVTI
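Purified human 12hLO (150 nM final) in 25 mM Hepes, 0.01% Triton X-100, pH 7.0 was preincubated 15 min at room temperature with compound. Then 40 uM arachidonic acid was added, 30 min. Hydroperoxide was read by Fe-XO absorbance ratio 573/405 nm.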
* = called active by the depositor. Only some compounds are listed: those with a hit (about 1.4% of all), similar ones and a draw of the others. Unless noted, the call rests on the fitted dose curve; in most records, active means well fitted curve in the direction sought with a large enough effect; inconclusive means small, poorly fitted or top-dose-only effect, or another doubt; inactive means no such curve, though single readings can be large; an effect the other way counts as inactive or inconclusive.

What do the screens show for `CCC(C)c1ccc(C(C)NC(=S)NCc2ccc(F)cc2)cc1` (centres undefined)?
PINK1 modulator: inconclusive; Mm-Cpn inhibitor: 1%; S-ASM inh: -1%; CCT modulator: -1; p53 reactivator: -4%; ALOX12 inh: 40µM*

What do the screens show for `O=C1NN(c2ccccc2)C(=O)/C1=C\c1ccccc1`?
PINK1 modulator: -2%; Mm-Cpn inhibitor: 0%; S-ASM inh: -2%; CCT modulator: 2; p53 reactivator: -1%; ALOX12 inh: inconclusive

Results for CC(C)(C)n1nnnc1C(C1CC1)N1C(=O)C(=O)c2ccccc21 (centres undefined) ?
ALOX12 inh: 10%

What do the screens show for `COc1cc(-c2ccc(Nc3ccccc3C(=O)O)c(OC)c2)ccc1Nc1ccccc1C(=O)O`?
PINK1 modulator: -1%; Mm-Cpn inhibitor: 0%; S-ASM inh: -18%; CCT modulator: 1; p53 reactivator: 9%; ALOX12 inh: 35µM*

Results for FC(F)(F)c1cccc(N2CCN(C(=S)NC3CCCCC3)CC2)c1 ?
PINK1 modulator: 32µM*; Mm-Cpn inhibitor: -2%; S-ASM inh: -6%; CCT modulator: 1; p53 reactivator: 3%; ALOX12 inh: 50µM*

How did COc1cccc(-c2csc(-c3nc(-c4ccc(C)cc4)c(C)s3)n2)c1 do in these assays?
ALOX12 inh: -23%

Results for COc1ccc2cc(C(=O)NC3CCN(C4CC4)C3)c(C)nc2c1 (centres undefined) ?
ALOX12 inh: -6%

How did O=C(c1ccccc1Br)N(Cc1cccc2[nH]ccc12)C1CC1 do in these assays?
ALOX12 inh: -10%

Results for COc1ccc2c(C)cc(SCC(=O)NC(C)c3ccccc3)nc2c1 (centres undefined) ?
ALOX12 inh: -19%

Results for Nn1c(SCC(=O)NCc2ccccc2)nnc1C1CC1 ?
PINK1 modulator: 5µM*; Mm-Cpn inhibitor: 0%; S-ASM inh: 0%; CCT modulator: 0; p53 reactivator: 1%; ALOX12 inh: 10%

How did COc1nccnc1NS(=O)(=O)c1ccc(NC(=S)NC(=O)c2ccc(F)cc2)cc1 do in these assays?
PINK1 modulator: -1%; Mm-Cpn inhibitor: 0%; S-ASM inh: -2%; CCT modulator: 2; p53 reactivator: -3%; ALOX12 inh: 35µM*

What do the screens show for `Fc1cccc(Cl)c1/C=N/N=C1c2ccccc2-c2ccccc21`?
ALOX12 inh: -6%

How did CN1CCN(C(=O)c2cnc(N3CCCC3)c3ccccc23)CC1 do in these assays?
ALOX12 inh: 5%

How did O=C(c1ccc(F)cc1)N1CCN(Cc2ccccc2)CC1 do in these assays?
PINK1 modulator: 1%; Mm-Cpn inhibitor: 0%; S-ASM inh: 12%; CCT modulator: -3; ALOX12 inh: 69%

What do the screens show for `Cc1ccc(C(CCN(Cc2ccccc2)C(=O)c2ccco2)c2ccco2)cc1` (centres undefined)?
PINK1 modulator: 2%; Mm-Cpn inhibitor: -4%; S-ASM inh: -12%; CCT modulator: 0; p53 reactivator: 1%; ALOX12 inh: inconclusive

What do the screens show for `O=C(NCC(c1cccs1)N1CCOCC1)c1cc(=O)c2cc(Br)ccc2o1` (centres undefined)?
ALOX12 inh: 1%

Results for NC[C@H]1O[C@@H](CO)[C@@H](O)[C@H]1N1CCN(c2ncccn2)CC1 ?
ALOX12 inh: 20µM*

Results for CC1(C)C/C(=N/O)C=CO1 ?
ALOX12 inh: -8%

How did Cc1ccc(S(=O)(=O)NNc2c3ccccc3nc3ccc(Cl)cc23)cc1 do in these assays?
PINK1 modulator: 0%; CCT modulator: 0; ALOX12 inh: 25µM*

Results for CCOC(=O)C1C(=O)CC(C)(O)C(C(=O)OCC)C1c1ccc(OC)cc1 (centres undefined) ?
PINK1 modulator: 0%; S-ASM inh: -2%; CCT modulator: -32*; ALOX12 inh: -6%

How did Cc1ccccc1N=Nc1c(C)[nH]n(C(N)=S)c1=O do in these assays?
PINK1 modulator: -3%; Mm-Cpn inhibitor: -2%; S-ASM inh: -7%; CCT modulator: -2; p53 reactivator: inconclusive; ALOX12 inh: inconclusive
